The source of these data is PubChem BioAssay (EPA / NIEHS).

Structures are written as SMILES. Where “and” joins values, the source holds several entries; their conditions need not be identical. Identical values can stand only once. Records with an inconclusive call do not appear. A structure can be active in one record and inactive in another. Calls of active or inactive are those of the source. How the source made its calls, unless noted: active means hit-call score of the fitted dose curve at least 0.9, where 1 is the maximum; inactive means score below 0.9.

Test [1] is described as follows: CCTE_Shafer_MEA_dev_correlation_coefficient_mean: CCTE's Neural Network Formation Assay for Mean Correlation Coefficient, Shafer Lab (AID 2284093).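 On AC50: well mean pairwise spike train correlation integrated as AUC over recording days 5 to 12; potency fitted for loss of correlation relative to DMSO vehicle wells.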 In a few lines:
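Extracellular firing from rat cortical networks on 48-well MEAs, DMSO-referenced, negative fitting direction. Compound present from plating to DIV12; mean pairwise correlation per well integrated over DIV5–12 recordings by trapezoidal AUC.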

Test [2] in a line: BSK_BT_PBMCCytotoxicity: PBMC Cytotoxicity Assessment in the BioMAP Diversity Plus: BT Assay (AID 2284225).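 Further: PBMC viability measured by Alamar Blue dye reduction fluorescence.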 The following applies: primary human B cells with PBMC. In a few lines: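 PBMC (75,000/well) pretreated with compound 1 h, then activated with SEB and TSST-1 (20 ng/mL each final), incubated 90 h; Alamar Blue added 6 h, fluorescence read at 546/580 nm. Fitted relative to DMSO.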

Read-out in test [3]: Secreted IgG (sIgG), gene 3500
Description: BSK_BT_sIgG: BioMAP Diversity Plus: BT Assay for Secreted IgG (sIgG) Biomarker Activity (AID 2284226). The following applies: primary human B cells with PBMC. The gist of the method:
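Read-out: ELISA for secreted IgG after 24 h of chemical exposure in a B cell plus PBMC co-culture. Values reflect upward-direction fitting against DMSO negative controls.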

Test [4] can be described thus: BSK_BT_Bcell_Proliferation: Viability Assessment in the BioMAP Diversity Plus: BT Assay for B cell Proliferation (AID 2284227). The following applies: primary human B cells with PBMC. In a few lines:
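Using a human primary B cell–PBMC co-culture, the assay measures total protein by sulforhodamine B absorbance as a gauge of proliferation after 72 h. Analysis followed the positive fitting direction with DMSO as baseline.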

Read-out in test [5]: Interleukin 6 (IL6), IL6 (gene 3569)
Description: BSK_BT_xIL6: BioMAP Diversity Plus: BT Assay for Interleukin 6 (IL6) Biomarker Activity (AID 2284228). The following applies: primary human B cells with PBMC. The gist of the method:
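Human B cell/PBMC co-culture; secreted IL-6 quantified by Luminex xMAP 24 h after chemical dosing, fitted relative to DMSO. Parallel PBMC viability by Alamar Blue after 1 h pretreatment, 20 ng/mL SEB and TSST-1, 90 h incubation.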

Read-out in test [6]: Interleukin 17A (IL17A), IL17A (gene 3605)
Description: BSK_BT_xIL17A: BioMAP Diversity Plus: BT Assay for Interleukin 17A (IL17A) Biomarker Activity (AID 2284229). The following applies: primary human B cells with PBMC. In a few lines:
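Co-culture of human B cells and PBMC, dosed for 24 h in 96-well format. Secreted IL-17A measured with Luminex xMAP; gain-direction fitting against DMSO as baseline.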

Read-out in test [7]: Tumor necrosis factor (Homo sapiens) (UniProt P01375)
The experiment in a line: BSK_BT_xTNFa: BioMAP Diversity Plus: BT Assay for Tumor necrosis factor alpha (TNF-alpha) Biomarker Activity (AID 2284230). The note with it: primary human B cells with PBMC. The gist of the method:
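Endpoint derived in the positive direction versus DMSO vehicle. Cells: B cells together with PBMC, exposed 24 h before TNF-alpha in the medium was read on the Luminex xMAP platform.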

Read-out in test [8]: Collagen I, COL1A1 (gene 1277)
Description: BSK_MyoF_CollagenI: BioMAP Diversity Plus: MyoF Assay for Collagen I Biomarker Activity (AID 2284238). The note with it: primary human lung fibroblasts. The gist of the method:
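Primary human lung fibroblasts (MyoF system) treated 24 h; Collagen I quantified by ELISA and fitted in positive direction against DMSO. Parallel SRB total-protein staining assessed overt cytotoxicity.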

Read-out in test [9]: Collagen III, COL3A1 (gene 1281)
The experiment in a line: BSK_MyoF_CollagenIII: BioMAP Diversity Plus: MyoF Assay for Collagen III Biomarker Activity (AID 2284239). The following applies: primary human lung fibroblasts. The gist of the method:
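Primary human lung fibroblasts (BioMAP MyoF system) exposed 24 h. Collagen III measured by ELISA; positive-direction fit relative to DMSO.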

Read-out in test [10]: Interleukin 17F (IL17F), IL17F (gene 112744)
Description: BSK_BT_xIL17F: BioMAP Diversity Plus: BT Assay for Interleukin 17F (IL17F) Biomarker Activity (AID 2284243). The following applies: primary human B cells with PBMC. In a few lines: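 Human PBMC co-cultured with B cells, compound exposure 24 h; secreted IL-17F quantified by Luminex xMAP, referenced to DMSO control. PBMC viability measured in parallel by Alamar Blue reduction.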

Read-out in test [11]: Actin alpha 1 (ACTA1), ACTA1 (gene 58)
The experiment in a line: BSK_MyoF_ACTA1: BioMAP Diversity Plus: MyoF Assay for Actin alpha 1 (ACTA1) Biomarker Activity (AID 2284244). The note with it: primary human lung fibroblasts. In a few lines: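 Lung fibroblasts, human primary, 24 h compound exposure → a-SMA ELISA. Positive-direction fit vs DMSO control.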

Read-out in test [12]: Interleukin 2 (IL2), IL2 (gene 3558)
The experiment in a line: BSK_BT_xIL2: BioMAP Diversity Plus: BT Assay for Interleukin 2 (IL2) Biomarker Activity (AID 2284245). The note with it: primary human B cells with PBMC. The gist of the method:
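B cell + PBMC co-culture (human primary), compound added, 24 h incubation; secreted IL-2 measured multiplexed on Luminex xMAP; gain-of-signal fit vs DMSO.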

Read-out in test [13]: Basic fibroblast growth factor (bFGF), FGF2 (gene 2247)
Description: BSK_MyoF_bFGF: BioMAP Diversity Plus: MyoF Assay for Basic fibroblast growth factor (bFGF) Biomarker Activity (AID 2284246). The note with it: primary human lung fibroblasts. In a few lines:
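ELISA-measured bFGF level serves as the read-out, taken 24 h after chemical dosing of human lung fibroblasts. Values represent signal gain over the DMSO negative control.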

Read-out in test [14]: Collagen IV, COL4A1 (gene 1282)
The experiment in a line: BSK_MyoF_CollagenIV: BioMAP Diversity Plus: MyoF Assay for Collagen IV Biomarker Activity (AID 2284247). The note with it: primary human lung fibroblasts. In a few lines: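 Steps: dose human lung fibroblasts; culture 24 h; quantify Collagen IV by ELISA; fit increase versus DMSO control. Parallel SRB total-protein staining (0.1% SRB after 10% TCA fixation, 560 nm) tracks overt cytotoxicity.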

Read-out in test [15]: Monokine induced gamma interferon (MIG), CXCL9 (gene 4283)
Description: BSK_KF3CT_MIG: BioMAP Diversity Plus: KF3CT Assay for Monokine induced gamma interferon (MIG) Biomarker Activity (AID 2284248). The following applies: primary human keratinocytes with fibroblasts. The gist of the method:
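Human keratinocyte–foreskin fibroblast co-culture; MIG measured by ELISA 24 h after chemical dosing, fitted upward versus DMSO. Cytotoxicity was assessed in parallel cultures by SRB total-protein staining read at 560 nm.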

Read-out in test [16]: Vascular cell adhesion molecule 1 (VCAM1), VCAM1 (gene 7412)
The experiment in a line: BSK_BF4T_VCAM1: BioMAP Diversity Plus: BF4T Assay for Vascular cell adhesion molecule 1 (VCAM1) Biomarker Activity (AID 2284249). The following applies: primary human bronchial epithelial cells with fibroblasts. In a few lines:
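Human bronchial epithelial cell and dermal fibroblast co-culture exposed 24 h. VCAM-1 measured by ELISA; parallel SRB total-protein staining for cytotoxicity. Fitted in positive direction relative to DMSO.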

Test [17] can be described thus: CCTE_Mundy_HCI_hNP1_Casp3_7: CCTE's Caspase-Glo 3/7 Assay in human neuroprogenitor cells for Apoptosis, Mundy Lab (AID 2284240). The gist of the method: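 Neuroepithelial-lineage stem cells from WA09 embryonic cells were treated with chemicals after 40–44 h of culture. Twenty-four hours later, caspase-3/7 activation was detected luminescently after a 30 min room-temperature reagent step, with DMSO as baseline.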

Test [18] can be described thus: CCTE_Mundy_HCI_hNP1_CellTiter: CCTE's Cell Titer-Glo 2 Assay in human neuroprogenitor cells for Viability, Mundy Lab (AID 2284241; active means hit-call score of the fitted dose curve at least 0.9, where 1 is the maximum). The gist of the method:
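Measures ATP content in human neural progenitors derived from WA09 embryonic cells. Read-out at 26.5 hours after dosing, with DMSO serving as the negative control and baseline.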

Read-out in test [19]: Vascular cell adhesion molecule 1 (VCAM1), VCAM1 (gene 7412)
Description: BSK_MyoF_VCAM1: BioMAP Diversity Plus: MyoF Assay for Vascular cell adhesion molecule 1 (VCAM1) Biomarker Activity (AID 2284231). The note with it: primary human lung fibroblasts. In a few lines: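 Primary human lung fibroblasts (BioMAP MyoF system) dosed with chemical, VCAM-1 measured by ELISA 24 hours later. Fitted in the positive direction against DMSO; parallel SRB staining assessed cytotoxicity.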

The nature of test [20]: CCTE_Mundy_HCI_hNP1_Pro_ResponderAvgInten: CCTE's Proliferation Assay in human neuroprogenitor cells, Mundy Lab (AID 2284224; active means hit-call score of the fitted dose curve at least 0.9, where 1 is the maximum;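 further: human neural progenitor cells hNP1 derived from WA09 embryonic stem cells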). In a few lines: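 Human neuroprogenitors (hNP1, WA09 lineage) receive test chemical after 40 to 44 hours of attachment. A four-hour BrdU pulse begins twenty hours later, followed by fixation and high content imaging; signal is referenced to DMSO controls.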

Chain of Tumor necrosis factor (Homo sapiens) (P01375 whole entry, looked up): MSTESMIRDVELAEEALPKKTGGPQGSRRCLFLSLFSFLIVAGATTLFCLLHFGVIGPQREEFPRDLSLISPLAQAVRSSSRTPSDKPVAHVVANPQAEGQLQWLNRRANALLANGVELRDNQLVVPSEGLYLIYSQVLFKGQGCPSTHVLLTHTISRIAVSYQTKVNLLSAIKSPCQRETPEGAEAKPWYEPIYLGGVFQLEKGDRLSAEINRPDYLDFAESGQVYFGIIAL

For `OCC(F)(F)C(F)(F)C(F)(F)CO`, the call in test [1], in [2], in test [3], in [4], in test [5] and in test [6] was inactive. Further, the outcome in [7], in [8], in [9], in test [10], in test [11] and in test [12] was inactive. The outcome in test [13], in test [14], in test [15] and in [16] was inactive.

As for `O=C(F)C1(F)C(F)(F)C(F)(F)C(F)(F)C(F)(F)C1(F)F`, the result in test [2], in test [3], in test [4], in test [5], in test [6] and in [7] was inactive. Moreover, the outcome in test [8], in [9], in test [17], in test [18], in test [10] and in test [11] was inactive. The result in [12], in test [13], in test [14], in [15] and in [16] was inactive.

In the case of `CO[Si](C)(CCC(F)(F)C(F)(F)C(F)(F)C(F)(F)C(F)(F)C(F)(F)F)OC`, the molecule was called inactive in test [1], in [2], in test [3], in [4], in [5] and in test [7]. In addition, the outcome in test [19], in [8], in [9], in test [10], in test [11] and in test [12] was inactive. The outcome in test [13], in test [14], in test [15] and in [16] was inactive.

Regarding `O=S(=O)(O)CCC(F)(F)C(F)(F)C(F)(F)C(F)(F)F`, the result in [1], in test [2], in test [3], in test [4], in test [5] and in test [7] was inactive. In addition, the result in test [8], in [9], in test [10], in test [11], in test [12] and in test [14] was inactive. Also, the result in [15] and in test [16] was inactive.

For orientation: AC50 means the concentration giving half of the maximal activity seen. For the molecule `O=S(=O)(OCC(F)(F)F)C(F)(F)C(F)(F)C(F)(F)C(F)(F)F`, the figures for the AC50 in [2] and in [7] were 8.88 µM (active) and 3.48 µM (active), respectively. The outcome in test [2], in test [3], in test [4], in test [5], in test [7] and in test [8] was inactive. In addition, the outcome in [9], in test [10], in [11], in test [12], in [14] and in test [15] was inactive. Also, the result in test [16] was inactive.

As to `C=CC(=O)OCC(F)(F)C(F)(F)C(F)(F)COC(=O)C=C`, the AC50 in test [1] was 8.13 µM (active); in test [2] it was 9.5 µM (active) and 8.85 µM (active); in [3], 6.41 µM (active) and 7.8 µM (active); in test [4] it was 9.4 µM (active) and 9.64 µM (active); in [5] it was 10.4 µM (active) and 8.91 µM (active); in test [7], 8.9 µM (active) and 9.3 µM (active). Moreover, the AC50 in test [19] is 9.52 µM (active) and 9.72 µM (active); in test [8], 9.95 µM (active) and 11.1 µM (active); in test [9], 13.9 µM (active) and 14.7 µM (active); in [10], 2.89 µM (active) and 3.25 µM (active); in test [11], 8.23 µM (active) and 4.42 µM (active); in test [12], 9.03 µM (active) and 9.56 µM (active). Further, the AC50 in test [15] was 23.2 µM (active) and 22.2 µM (active); in test [16] it was 7.91 µM (active) and 8.05 µM (active). Besides, the molecule was called inactive in test [20], in [17], in test [18] and in test [14].
